Records with an inconclusive call do not appear. Where a call stands in place of a potency, no number is given. Active and inactive are the calls of the source. Unless noted, the call rests on the fitted dose curve.

Tested on in the first test: not listed separately
The test can be described thus: qHTS for Inhibitors of the Functional Ribonucleoprotein Complex (vRNP) of Lymphocytic Choriomeningitis Arenaviruses (LCMV): Viability assay - alamar blue signal for LCMV Primary Screen (AID 1347085; calls by dose curve; tested in HEK293 reporter line; further: nearly all actives have a fitted effect of over 80% in size). Particulars: alamar blue viability counter-screen, LCMV vRNP screen cells; series mostly up to 57.5 µM.
Take `CCCc1nn(C)c2c(=O)[nH]c(-c3cc(S(=O)(=O)N4CCN(C)CC4)ccc3OCC)nc12`: the Potency result was “inactive”.

`CCCCC(O)/C=C(C)/C=C/C=C/C(=O)N1CCCC1=O` (stereo not drawn): the Potency result is “inactive”.

`Cc1c(N(C)CS(=O)(=O)O)c(=O)n(-c2ccccc2)n1C`: the Potency entry is “inactive”.

For `CCC1=C(C)CN(C(=O)NCCc2ccc(S(=O)(=O)NC(=O)NC3CCC(C)CC3)cc2)C1=O` (stereo not drawn), the Potency entry is “inactive”.

For `Cc1ccc2ccc(Cl)cc2n1`, the Potency entry was “inactive”.

As to `CO[C@@]1(NC(=O)CSC[C@@H](N)C(=O)O)C(=O)N2C(C(=O)O)=C(CSc3nnnn3C)CS[C@@H]21`, the Potency entry is “inactive”.

Regarding `Cc1ccc(S(=O)(=O)NC(=O)NC2CCCCCCC2)cc1`, the Potency entry was “inactive”.

On to `O=C1C(O)=C(O)C(=O)C(O)=C1O`, for which the Potency entry was “inactive”.

As to `COc1cc(C=O)ccc1O`, the Potency result is “inactive”.

`CC(O)C(=O)O` (stereo not drawn): the Potency entry is “inactive”.

In the case of `CCCCCCCCCCCC(=O)[O][Sn]([CH2]CCC)([CH2]CCC)[O]C(=O)CCCCCCCCCCC`, the Potency result is “inactive”.

As for `Oc1ccccc1-c1nnco1`, the Potency entry is “inactive”.

As for `C[C@@H](O)[C@H]1C(=O)N2C(C(=O)O)=C(SCCN=CN)C[C@H]12`, the Potency entry is “inactive”.

Take `CC(=O)OCC(=O)[C@H]1CC[C@H]2[C@@H]3CCC4=CC(=O)CC[C@]4(C)[C@H]3CC[C@]12C`: the Potency result was “inactive”.

For the compound `Cc1cccc(C)c1NC(=O)CC12CCCN1CCC2`, the Potency result was “inactive”.

On to `O=C(O)Cn1c(=O)n(Cc2ccc(Br)cc2F)c(=O)c2ccc(Cl)cc21`, for which the Potency entry is “inactive”.

With `O=C(O)CN1C(=O)c2cccc3cccc(c23)C1=O`, the Potency result is “inactive”.

In the case of `Cc1ncc(CO)c(CO)c1O`, the Potency entry was “inactive”.

With `CN1CCN(C(=O)C2CCCCC2)CC1`, the Potency entry is “inactive”.

On to `COC(=O)c1cccnc1`, for which the Potency result is “inactive”.

On to `CC(=O)NCc1c(I)c(NC(C)=O)c(I)c(C(=O)O)c1I`, for which the Potency result was “inactive”.

For `Cc1ccccc1C(=O)N1CC/C(=N\OS(=O)(=O)O)c2ccc(Cl)cc21`, the Potency result is “inactive”.

For the compound `Nc1ccc(C(=O)Oc2ccccc2)c(O)c1`, the Potency result was “inactive”.

`COc1cnc(NS(=O)(=O)c2ccc(N)cc2)nc1`: the Potency result was “inactive”.

For the compound `CO[C@@]1(NC(=O)Cc2cccs2)C(=O)N2C(C(=O)O)=C(COC(N)=O)CS[C@@H]21`, the Potency result was “inactive”.

Consider `O=C(CCCl)NCCc1ccccc1`, for which the Potency result was “inactive”.

Regarding `CCOc1cc(OCC)c(C(=O)CCC(=O)O)cc1OCC`, the Potency result was “inactive”.

For `CC1COc2c(N3CCN(C)CC3)c(F)cc3c(=O)c(C(=O)O)cn1c23` (stereo not drawn), the Potency result is “inactive”.

On to `CC(CN(C)C)C(C)(O)Cc1ccc(Cl)cc1` (stereo not drawn), for which the Potency entry was “inactive”.

Take `CCn1cc(C(=O)O)c(=O)c2cnc(N3CCNCC3)nc21`: the Potency result is “inactive”.

Turning to `Cc1oc(=O)oc1CN1CCN(c2cc3c(cc2F)c(=O)c(C(=O)O)c2n3C(C)S2)CC1` (stereo not drawn), the Potency entry was “inactive”.

For `Cc1ccsc1/C=C/C1=NCCCN1C`, the Potency entry is “inactive”.

Turning to `COc1ccc2c(c1)c(CC(=O)OC/C=C(\C)CC/C=C(\C)CCC=C(C)C)c(C)n2C(=O)c1ccc(Cl)cc1`, the Potency result was “inactive”.

On to `O=C(Oc1ccccc1C(=O)O)c1ccccc1O`, for which the Potency entry was “inactive”.

As for `COc1ccc(S(=O)(=O)Nc2nnc(CC(C)C)s2)cc1`, the Potency result is “inactive”.

Turning to `CC(C)(Sc1cc(C(C)(C)C)c(O)c(C(C)(C)C)c1)Sc1cc(C(C)(C)C)c(O)c(C(C)(C)C)c1`, the Potency result is “inactive”.

With `COc1c(N2C[C@@H]3CCCN[C@@H]3C2)c(F)cc2c(=O)c(C(=O)O)cn(C3CC3)c12`, the Potency result is “inactive”.

Regarding `C#CCN[C@@H]1CCc2ccccc21`, the Potency entry is “inactive”.

For the compound `C[C@@H]1CCC[C@H](C)N1`, the Potency result was “inactive”.

A further test deals with Nucleoprotein (Lymphocytic choriomeningitis virus (strain Armstrong)) (UniProt P09992). Kind of test: qHTS for Inhibitors of the Functional Ribonucleoprotein Complex (vRNP) of Lymphocytic Choriomeningitis Arenaviruses (LCMV): LCMV Primary Screen - GLuc reporter signal (AID 1347086). Further: nearly all actives have a fitted effect of over 70% in size. The settings on record: LCMV minigenome vRNP cell assay, Gaussia luciferase reporter; series mostly up to 57.5 µM. In general terms: Quantitative high-throughput screening tests each substance at several concentrations.
Chain of Nucleoprotein (Lymphocytic choriomeningitis virus (strain Armstrong)) (P09992 whole entry, looked up): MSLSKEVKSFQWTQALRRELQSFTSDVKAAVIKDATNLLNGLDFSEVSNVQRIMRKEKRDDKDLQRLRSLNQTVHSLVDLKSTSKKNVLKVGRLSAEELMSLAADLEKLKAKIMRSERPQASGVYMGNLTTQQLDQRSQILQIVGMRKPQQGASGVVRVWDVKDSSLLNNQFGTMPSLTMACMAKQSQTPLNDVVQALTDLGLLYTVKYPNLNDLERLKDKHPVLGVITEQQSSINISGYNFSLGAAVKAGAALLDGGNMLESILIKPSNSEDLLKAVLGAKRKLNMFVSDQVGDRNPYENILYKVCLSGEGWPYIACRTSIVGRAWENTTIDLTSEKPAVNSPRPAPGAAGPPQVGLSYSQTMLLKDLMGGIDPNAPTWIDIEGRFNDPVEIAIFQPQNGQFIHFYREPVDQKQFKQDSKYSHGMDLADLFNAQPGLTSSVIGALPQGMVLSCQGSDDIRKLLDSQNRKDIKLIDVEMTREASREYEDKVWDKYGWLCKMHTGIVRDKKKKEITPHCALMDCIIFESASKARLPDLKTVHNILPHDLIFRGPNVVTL
For the compound `CCCc1nn(C)c2c(=O)[nH]c(-c3cc(S(=O)(=O)N4CCN(C)CC4)ccc3OCC)nc12`, the Potency result is “inactive”.

For the compound `CCCCC(O)/C=C(C)/C=C/C=C/C(=O)N1CCCC1=O` (stereo not drawn), the Potency entry was “inactive”.

As to `Cc1c(N(C)CS(=O)(=O)O)c(=O)n(-c2ccccc2)n1C`, the Potency result was “inactive”.

For `CCC1=C(C)CN(C(=O)NCCc2ccc(S(=O)(=O)NC(=O)NC3CCC(C)CC3)cc2)C1=O` (stereo not drawn), the Potency result is “inactive”.

For the compound `Cc1ccc2ccc(Cl)cc2n1`, the Potency entry is “inactive”.

For the compound `CO[C@@]1(NC(=O)CSC[C@@H](N)C(=O)O)C(=O)N2C(C(=O)O)=C(CSc3nnnn3C)CS[C@@H]21`, the Potency entry was “inactive”.

For `Cc1ccc(S(=O)(=O)NC(=O)NC2CCCCCCC2)cc1`, the Potency result was “inactive”.

In the case of `O=C1C(O)=C(O)C(=O)C(O)=C1O`, the Potency result was “inactive”.

With `COc1cc(C=O)ccc1O`, the Potency entry is “inactive”.

`CC(O)C(=O)O` (stereo not drawn): the Potency result was “inactive”.

Take `CCCCCCCCCCCC(=O)[O][Sn]([CH2]CCC)([CH2]CCC)[O]C(=O)CCCCCCCCCCC`: the Potency entry was “inactive”.

As for `Oc1ccccc1-c1nnco1`, the Potency result is “inactive”.

Consider `C[C@@H](O)[C@H]1C(=O)N2C(C(=O)O)=C(SCCN=CN)C[C@H]12`, for which the Potency entry was “inactive”.

As to `CC(=O)OCC(=O)[C@H]1CC[C@H]2[C@@H]3CCC4=CC(=O)CC[C@]4(C)[C@H]3CC[C@]12C`, the Potency entry was “inactive”.

Take `Cc1cccc(C)c1NC(=O)CC12CCCN1CCC2`: the Potency entry was “inactive”.

In the case of `O=C(O)Cn1c(=O)n(Cc2ccc(Br)cc2F)c(=O)c2ccc(Cl)cc21`, the Potency result was “inactive”.

Turning to `O=C(O)CN1C(=O)c2cccc3cccc(c23)C1=O`, the Potency entry is “inactive”.

As for `Cc1ncc(CO)c(CO)c1O`, the Potency result was “inactive”.

Turning to `CN1CCN(C(=O)C2CCCCC2)CC1`, the Potency entry was “inactive”.

Turning to `COC(=O)c1cccnc1`, the Potency entry is “inactive”.

Take `CC(=O)NCc1c(I)c(NC(C)=O)c(I)c(C(=O)O)c1I`: the Potency entry is “inactive”.

As to `Cc1ccccc1C(=O)N1CC/C(=N\OS(=O)(=O)O)c2ccc(Cl)cc21`, the Potency result is “inactive”.

`Nc1ccc(C(=O)Oc2ccccc2)c(O)c1`: the Potency entry is “inactive”.

Consider `COc1cnc(NS(=O)(=O)c2ccc(N)cc2)nc1`, for which the Potency result is “inactive”.

Regarding `CO[C@@]1(NC(=O)Cc2cccs2)C(=O)N2C(C(=O)O)=C(COC(N)=O)CS[C@@H]21`, the Potency result was “inactive”.

Regarding `O=C(CCCl)NCCc1ccccc1`, the Potency result is “inactive”.

Turning to `CCOc1cc(OCC)c(C(=O)CCC(=O)O)cc1OCC`, the Potency result is “inactive”.

Consider `CC1COc2c(N3CCN(C)CC3)c(F)cc3c(=O)c(C(=O)O)cn1c23` (stereo not drawn), for which the Potency result was “inactive”.

With `CC(CN(C)C)C(C)(O)Cc1ccc(Cl)cc1` (stereo not drawn), the Potency result is “inactive”.

For the compound `CCn1cc(C(=O)O)c(=O)c2cnc(N3CCNCC3)nc21`, the Potency result was “inactive”.

Consider `Cc1oc(=O)oc1CN1CCN(c2cc3c(cc2F)c(=O)c(C(=O)O)c2n3C(C)S2)CC1` (stereo not drawn), for which the Potency entry is “inactive”.

Turning to `Cc1ccsc1/C=C/C1=NCCCN1C`, the Potency entry was “inactive”.

Turning to `COc1ccc2c(c1)c(CC(=O)OC/C=C(\C)CC/C=C(\C)CCC=C(C)C)c(C)n2C(=O)c1ccc(Cl)cc1`, the Potency entry was “inactive”.

On to `O=C(Oc1ccccc1C(=O)O)c1ccccc1O`, for which the Potency result is “inactive”.

Take `COc1ccc(S(=O)(=O)Nc2nnc(CC(C)C)s2)cc1`: the Potency result is “inactive”.

Turning to `CC(C)(Sc1cc(C(C)(C)C)c(O)c(C(C)(C)C)c1)Sc1cc(C(C)(C)C)c(O)c(C(C)(C)C)c1`, the Potency entry was “inactive”.

Regarding `COc1c(N2C[C@@H]3CCCN[C@@H]3C2)c(F)cc2c(=O)c(C(=O)O)cn(C3CC3)c12`, the Potency entry was “inactive”.

In the case of `C#CCN[C@@H]1CCc2ccccc21`, the Potency result was “inactive”.

Turning to `C[C@@H]1CCC[C@H](C)N1`, the Potency result was “inactive”.

The values above are taken from PubChem BioAssay (NCATS).
